Experimental data as given in PubChem BioAssay (NCI).
This is part of a sample that, as a whole, favours compounds with a hit. Of some 83,000 tested, about 20% had one in any assay.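 Testing used 96-well plates and a 48-hour single-concentration exposure. Example: -40 means 40% of the starting cells died.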 Unmarked numbers belong to inactive results. Active and inactive are the calls of the source. Rule for the calls: active = growth percent below 10; inactive = the rest.

Key:
Experiment in all cases: NCI-60 one-dose screen, 48 h (100 = growth as untreated, 0 = no growth, -100 = all killed)
Conditions in all cases: 10 µM unless noted
[1] = test system: DU-145 prostate
[2] = test system: K-562 leukemia
[3] = test system: MALME-3M melanoma
[4] = test system: MDA-MB-231 breast
[5] = test system: RXF 393 renal
[6] = test system: SF-268 CNS
[7] = test system: SF-295 CNS
[8] = test system: SF-539 CNS
[9] = test system: UACC-257 melanoma
[10] = test system: M14 melanoma
[11] = test system: HCT-15 colon
[12] = test system: HT29 colon
[13] = test system: SNB-75 CNS
[14] = test system: SNB-19 CNS
[15] = test system: U251 CNS
[16] = test system: SK-MEL-5 melanoma
[17] = test system: UACC-62 melanoma
[18] = test system: LOX IMVI melanoma
[19] = test system: SK-MEL-28 melanoma
[20] = test system: PC-3 prostate

| SMILES | growth [1] [%] | growth [2] | growth [3] | growth [4] [%] | growth [5] [%] | growth [6] [%] | growth [7] [%] | growth [8] [%] | growth [9] [%] | growth [10] [%] | growth [11] | growth [12] | growth [13] [%] | growth [14] [%] | growth [15] [%] | growth [16] [%] | growth [17] [%] | growth [18] | growth [19] [%] | growth [20] [%] |
| --- | --- | --- | --- | --- | --- | --- | --- | --- | --- | --- | --- | --- | --- | --- | --- | --- | --- | --- | --- | --- |
| COc1cc(NCc2ccccc2O)c2ncccc2c1 | 112 | 97.3% | 92.9% | 91.3 | 100 | 110 | 129 | 86 | 109 | 94.4 | 77.8% | 102% | 64.5 | 92.8 | 98.9 | 101 | 95 | 83.9% | 111 | – |
| O=S(=O)(c1ccc(N/N=C\c2ccccc2Cl)cc1)c1ccc(N/N=C/c2ccccc2Cl)cc1 | 92.1 | 86.1% | 94.6% | 81.6 | 106 | 67.8 | 89.6 | 89.7 | 92.1 | 84.7 | 73.7% | 79.2% | 61.5 | 90.4 | 90.1 | 97.1 | 73.2 | 95.1% | 94.2 | – |
| Cc1cc(NN=C(c2ccc(O)cc2)c2ccc(O)cc2)c([N+](=O)[O-])cc1[N+](=O)[O-] | 81.8 | 99.1% | 100% | 59.6 | 25.7 | 53.9 | 43.6 | 69.5 | 42.5 | 36.8 | 46.3% | 91.5% | 74.3 | 89.3 | 49.4 | 46 | 69.1 | 25.3% | 61.6 | – |
| COC(=O)[C@H](CC(C)C)NC(=O)NC(=O)NC(=O)CI | 109 | 2.16% (active) | -57% (active) | 33.4 | 64.1 | 85 | 88.8 | 77.2 | 98.2 | 63.5 | -36% (active) | -43.2% (active) | 102 | 92 | 90.6 | 92.6 | 86.4 | -78.6% (active) | 89.6 | – |
| O=c1c2c3c(sc2n2cnnc2n1Cc1ccccc1)CCCC3 | 106 | 69.9% | 95.8% | 96.6 | 101 | 107 | 57.1 | 93.5 | 131 | 164 | 93.4% | 100% | 111 | 99 | 102 | 98 | 91.8 | 97.6% | 116 | – |
| COCCCNc1nc(NC(=O)c2cc(OC)cc(OC)c2)cc(-c2cccnc2)n1 | 101 | 86.1% | 112% | 69.1 | 97.7 | 100 | 100 | 88.9 | 106 | – | 90.3% | 95.5% | 73.1 | 98.3 | 96.8 | 72.4 | 111 | 94.5% | – | 87.3 |
| NC1=NC(=O)NC1(c1ccccc1)c1ccccc1 | 99.5 | 89.5% | 93.3% | 94 | 102 | 103 | 117 | 104 | 103 | 98.6 | 97.5% | 111% | 89.9 | 98.9 | 97.4 | 95.9 | 101 | 91.3% | 109 | – |
| Cn1ncc2c(Nc3ccc(O)cc3)nc(Cl)nc21 | 113 | 90.5% | 128% | 93.7 | 96 | 97.7 | 109 | 96.6 | 105 | 111 | 97% | 102% | 95 | 106 | 99.3 | 100 | 82.6 | 95.7% | 114 | – |
